# In the supplement of paper PMC9844399:
# Counter-ions that a name gives are not always drawn. Values without a mark were called inactive.
# Test system: HeLa
# Assay: MALAT1 nuclear FISH intensity, robust Z-score vs DMSO; higher = more nuclear MALAT1 lncRNA, active = -3 or less
# Conditions: 10 µM; 6 h
# 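Also: High-content confocal imaging of branched-DNA amplified FISH in 384-well plates, Hoechst-defined nuclei, score is well value minus plate DMSO median over DMSO robust SD, four wells per compound.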
row,Structure (SMILES),MALAT1 nuclear FISH intensity
1,Cc1cn([C@H]2C[C@H](N=[N+]=[N-])[C@@H](CO)O2)c(=O)[nH]c1=O [Zidovudine (3'-Azido-3'-Deoxythymidine)],-0.0455
2,CN[C@H]1CC[C@@H](c2ccc(Cl)c(Cl)c2)c2ccccc21,-0.692
3,CN(CCOc1ccc(CC2SC(=O)NC2=O)cc1)c1ccccn1 (stereo unspecified) [Rosiglitazone],1.66
4,C[C@@H](O)[C@H]1C(=O)N2C(C(=O)O)=C(S[C@@H]3CN[C@H](CNS(N)(=O)=O)C3)[C@H](C)[C@H]12 [Doripenem],-0.886
5,CO[C@H]1/C=C/O[C@@]2(C)Oc3c(C)c(O)c4c(O)c(c(/C=N/N5CCN(C6CCCC6)CC5)c(O)c4c3C2=O)NC(=O)/C(C)=C\C=C\[C@H](C)[C@H](O)[C@@H](C)[C@@H](O)[C@@H](C)[C@H](OC(C)=O)[C@@H]1C [Rifapentine],-0.447
6,Nc1ncn([C@H]2C[C@H](O)[C@@H](CO)O2)c(=O)n1 [Decitabine],-1.68
7,CC(=O)CC(c1ccc([N+](=O)[O-])cc1)c1c(O)c2ccccc2oc1=O (stereo unspecified) [Acenocoumarol],-2.08
8,CS(=O)(=O)OCCCCOS(C)(=O)=O [Busulfan],0.506
9,CCCCC/C=C\C/C=C\C/C=C\C=C\[C@@H](O)CCCC(=O)O,0.216
10,O=C(O)C1(C(=O)O)CCC1.[NH2-].[NH2-].[Pt+2] [Carboplatin],0.499
11,Oc1cccc(-c2nc(N3CCOCC3)c3oc4ncccc4c3n2)c1,-1.86
12,Clc1ccc(CSC(Cn2ccnc2)c2ccc(Cl)cc2Cl)cc1 (stereo unspecified) [Sulconazole Nitrate],0.433
13,CC(C)(C)NC[C@H](O)COc1nsnc1N1CCOCC1 [(S)-Timolol Maleate],0.518
14,Cc1ccc(/C(=C\CN2CCCC2)c2cccc(/C=C/C(=O)O)n2)cc1 [Acrivastine],-0.247
15,Nc1ncn([C@@H]2O[C@H](CO)[C@@H](O)[C@H]2O)c(=O)n1 [Azacytidine],1.11
16,O=c1[nH]cnc2c1ncn2[C@H]1CC[C@@H](CO)O1 [Didanosine],-0.434

row,Structure (SMILES),MALAT1 nuclear FISH intensity
1,COc1ccnc(C[S+]([O-])c2nc3cc(OC(F)F)ccc3[nH]2)c1OC (stereo unspecified) [Pantoprazole],1.09
2,C=C1/C(=C\C=C2/CCC[C@]3(C)[C@@H]([C@H](C)/C=C/[C@@H](O)C4CC4)CC[C@@H]23)C[C@@H](O)C[C@@H]1O [Calcipotriene],-0.209
3,Cc1cn([C@@H]2C[C@@H](O)[C@H](CO)O2)c(=O)[nH]c1=O [Telbivudine],-0.192
4,O=C1CN(/N=C/c2ccc(-c3ccc([N+](=O)[O-])cc3)o2)C(=O)N1 [Dantrolene sodium salt],-0.32
5,Cc1cc(C(=O)NNCc2ccccc2)no1 [Isocarboxazid],-0.791
6,OCCOCCN1CCN(C2=Nc3ccccc3Sc3ccccc32)CC1 [Quetiapine Fumarate],-0.38
7,C#C[C@]1(O)CC[C@H]2[C@@H]3CCc4cc(OC)ccc4[C@H]3CC[C@@]21C [Mestranol],0.00444
8,C[C@]12C=CC(=O)C=C1CC[C@@H]1[C@@H]2[C@@H](O)C[C@@]2(C)[C@H]1CC[C@]2(O)C(=O)CO [Prednisolone],-0.657
9,CC1(C)CCC2=C(O1)c1ccccc1C(=O)C2=O [Beta-lapachone],-8.68 (active)
10,NC(N)=Nc1nc(CSCC/C(N)=N/S(N)(=O)=O)cs1 [Famotidine],-0.447
11,O=C(O)C(=O)O.[NH-][C@@H]1CCCC[C@H]1[NH-].[Pt+2] [Oxaliplatin],-0.628
12,CCCCC[C@H](O)/C=C/[C@H]1C(=O)C=C[C@@H]1C/C=C\CCCC(=O)O [Prostaglandin J2],-0.999
13,CCOC(=O)C1=C(C)NC(C)=C(C(=O)OC)C1c1cccc(Cl)c1Cl (stereo unspecified) [Felodipine],0.725
14,CC(C)(C)C(=O)OCOP(=O)(COCCn1cnc2c(N)ncnc21)OCOC(=O)C(C)(C)C [Adefovir Dipivoxil],-0.212
15,Nc1nnc(-c2cccc(Cl)c2Cl)c(N)n1 [Lamotrigine],1.21
